Reference: the antibiotic and cytotoxicity screens of Wong et al. (2023)
The campaign covered roughly 39,000 compounds. About 3,300 (8.5%) were called active. For the sample, actives were picked, then their nearest neighbours and some compounds at random.

tested on: HepG2; experiment: cytotoxicity call (relative viability < 0.9); settings: 10 µM

Row | SMILES | cytotoxicity call
1 | CC(C)NC(=O)N(C)C[C@H]1OCCCC[C@H](C)Oc2ccc(NC(=O)C3CCCCC3)cc2C(=O)N([C@H](C)CO)C[C@H]1C | inactive
2 | O=C(N/N=C/[C@H](O)[C@H](O)[C@@H](O)[C@@H](O)CO)c1ccccn1 | inactive
3 | C[C@@H]1CN([C@@H](C)CO)C(=O)c2cc(NS(=O)(=O)c3ccc(F)cc3)ccc2O[C@@H]1CN(C)Cc1ccncc1 | inactive
4 | C[C@@H]1CN([C@@H](C)CO)S(=O)(=O)c2ccc(C#C[C@@H](C)O)cc2O[C@@H]1CN(C)C(=O)c1ccccc1 | inactive
5 | CC(C)NC(=O)Nc1ccc2c(c1)CC(=O)N([C@H](C)CO)C[C@H](C)[C@H](CN(C)S(=O)(=O)c1ccc(F)cc1)O2 | inactive
6 | CCNC1CC(N)C(OC2OC(CN)=CCC2N)C(O)C1OC1OCC(C)(O)C(NC)C1O.O=S(=O)(O)O.O=S(=O)(O)O (stereo unspecified) | inactive
7 | C[C@H](CO)N1C[C@H](C)[C@H](CN(C)Cc2ccc(C(=O)O)cc2)Oc2c(NC(=O)C3CCOCC3)cccc2C1=O | inactive
8 | C[C@@H]1CCCCO[C@H](CN(C)C(=O)NC2CCCCC2)[C@@H](C)CN([C@@H](C)CO)C(=O)c2cc(NC(=O)Nc3ccc(C(F)(F)F)cc3)ccc2O1 | inactive
9 | C[C@@H]1CN([C@H](C)CO)C(=O)Cc2cc(NC(=O)C3CCCCC3)ccc2O[C@H]1CN(C)Cc1ccc(Oc2ccccc2)cc1 | inactive
10 | C[C@@H]1CN([C@@H](C)CO)S(=O)(=O)c2ccc(C#Cc3ccc(F)cc3)cc2O[C@H]1CN(C)S(=O)(=O)c1cn(C)cn1 | inactive
11 | C[C@@H]1CCCCO[C@@H](CN(C)C(=O)c2ccccc2)[C@H](C)CN([C@H](C)CO)C(=O)c2cc(NC(=O)Nc3ccc(C(F)(F)F)cc3)ccc2O1 | inactive
12 | O=C(C[C@H]1CC[C@H]2[C@@H](COC[C@@H](O)CN2C(=O)Nc2ccc(C(F)(F)F)cc2)O1)NCCc1ccncc1 | inactive
13 | Cc1noc(C)c1NC(=O)N(C)C[C@H]1OCCCC[C@H](C)Oc2ccc(NC(=O)Nc3cccc4ccccc34)cc2C(=O)N([C@H](C)CO)C[C@@H]1C | inactive
14 | C[C@H]1CN([C@@H](C)CO)C(=O)c2cccc(NC(=O)C3CCOCC3)c2O[C@H]1CN(C)Cc1ccc(-c2ccccc2)cc1 | inactive
15 | C[C@@H]1CN([C@@H](C)CO)C(=O)Cc2cc(NC(=O)Nc3ccc(C(F)(F)F)cc3)ccc2O[C@H]1CN(C)Cc1ccc(Cl)c(Cl)c1 | active
16 | C[C@@H]1O[C@@H](O[C@@H]2[C@@H](O)[C@H](C)O[C@@H](OC[C@H]3O[C@@H](Oc4c(-c5ccc(O)c(O)c5)oc5cc(O)cc(O)c5c4=O)[C@@H](O)[C@@H](O)[C@@H]3O)[C@@H]2O)[C@H](O)[C@H](O)[C@H]1O | inactive
17 | CC(C)NCC(O)c1ccc(NS(C)(=O)=O)cc1.Cl (stereo unspecified) | inactive
18 | COc1ccccc1-c1ccc2c(c1)O[C@@H](CN(C)S(=O)(=O)c1ccccc1)[C@@H](C)CN([C@@H](C)CO)S2(=O)=O | inactive
19 | O=C(C[C@@H]1C[C@@H]2c3cc(NC(=O)C4CCOCC4)ccc3O[C@@H]2[C@H](CO)O1)NCc1cc(F)ccc1F | inactive
20 | C[C@H](CO)N1C[C@H](C)[C@H](CN(C)C(=O)Nc2ccc(C(F)(F)F)cc2)Oc2ccc(NC(=O)Nc3ccc4c(c3)OCO4)cc2C1=O | inactive
21 | CN([C@@H](Cc1ccc(OS(=O)(=O)c2cccc3cnccc23)cc1)C(=O)N1CCN(c2ccccc2)CC1)S(=O)(=O)c1cccc2cnccc12 | inactive
22 | Cc1noc(C)c1NC(=O)Nc1ccc2c(c1)CC(=O)N([C@H](C)CO)C[C@H](C)[C@@H](CN(C)S(=O)(=O)c1cccs1)O2 | inactive
23 | COCC(=O)N(C)C[C@@H]1Oc2cc(C#Cc3ccccc3)ccc2S(=O)(=O)N([C@@H](C)CO)C[C@@H]1C | inactive
24 | Cc1noc(C)c1NC(=O)Nc1ccc2c(c1)C(=O)N([C@H](C)CO)C[C@H](C)[C@H](CN(C)S(=O)(=O)c1ccccc1)OCCCC[C@H](C)O2 | inactive

Row | SMILES | cytotoxicity call
25 | C[C@H]1CN([C@@H](C)CO)C(=O)c2cc(NC(=O)Nc3ccc(C(F)(F)F)cc3)ccc2O[C@H]1CN(C)Cc1ccc(C(=O)Nc2ccccc2N)cc1 | inactive
26 | C[C@@H]1CCCCO[C@@H](CN(C)CC2CC2)[C@H](C)CN([C@H](C)CO)C(=O)c2cc(NC(=O)Nc3ccc(F)cc3)ccc2O1 | inactive
27 | CC(C)NC(=O)Nc1ccc2c(c1)C(=O)N([C@@H](C)CO)C[C@@H](C)[C@H](CN(C)Cc1ccc(C(F)(F)F)cc1)OCCCC[C@@H](C)O2 | inactive
28 | C[C@@H]1CN([C@H](C)CO)C(=O)CCCn2cc(nn2)CO[C@H]1CN(C)S(=O)(=O)c1ccc(Cl)cc1 | inactive
29 | COC1C(O)CC(=O)OC(C)CC=CC=CC(O)C(C)CC(CC=O)C1OC1OC(C)C(OC2CC(C)(O)C(OC(=O)CC(C)C)C(C)O2)C(N(C)C)C1O (stereo unspecified) [KITASAMYCINS [A1 shown] ] | inactive
30 | COc1ccc(-c2cnc3c(c2)C(=O)N([C@H](C)CO)C[C@H](C)[C@@H](CN(C)C(=O)Cc2ccccn2)O3)cc1 | inactive
31 | Cc1ccc(S(=O)(=O)N(C)C[C@@H]2OCCCC[C@H](C)Oc3ccc(NC(=O)NC4CCCCC4)cc3C(=O)N([C@@H](C)CO)C[C@@H]2C)cc1 | inactive
32 | O=C(C[C@H]1C=C[C@H](NC(=O)c2cccnc2)[C@@H](CO)O1)NCCN1CCCCC1 | active
33 | C[C@@H]1CN([C@@H](C)CO)C(=O)Cc2cc(NC(=O)Nc3ccccc3)ccc2O[C@@H]1CN(C)Cc1ccc(C(F)(F)F)cc1 | active
34 | C[C@H](CO)N1C[C@H](C)[C@H](CN(C)CC2CCCCC2)OCCCC[C@H](C)Oc2ccc(NC(=O)Nc3ccc(C(F)(F)F)cc3)cc2C1=O | active
35 | COc1cc(NS(C)(=O)=O)ccc1Nc1c2ccccc2nc2ccccc12 | active
36 | C[C@@H]1CN([C@@H](C)CO)C(=O)c2cccc(NS(=O)(=O)c3cccs3)c2O[C@H]1CN(C)Cc1ccc(Cl)c(Cl)c1 | inactive
37 | CCCNC(=O)N1C[C@]2(CN(C2)S(=O)(=O)c2ccccc2)c2c(n(c3cc(ccc23)OC)C)[C@H]1CO | active
38 | C[C@H]1CN([C@@H](C)CO)C(=O)c2cc(C#Cc3cccnc3)cnc2O[C@@H]1CN(C)S(=O)(=O)c1ccccc1F | inactive
39 | COc1ccc([Si](C)(C)[C@H]2[C@H](CCO)O[C@@]3(C(=O)N(Cc4ccccc4)c4ccc(N5C(=O)c6ccccc6Oc6ccccc65)cc43)[C@@H]2C)cc1 | active
40 | Cc1noc(C)c1NC(=O)Nc1cccc2c1O[C@@H](CN(C)S(=O)(=O)c1cn(C)cn1)[C@@H](C)CN([C@@H](C)CO)C2=O | inactive
41 | COc1ccc(S(=O)(=O)N(C)C[C@H]2OCCCC[C@H](C)Oc3ccc(NC(=O)CCC(F)(F)F)cc3C(=O)N([C@@H](C)CO)C[C@@H]2C)cc1 | inactive
42 | C[C@@H]1CCCCO[C@@H](CN(C)C(=O)CCC(F)(F)F)[C@@H](C)CN([C@H](C)CO)C(=O)c2cc(NS(=O)(=O)c3ccc(F)cc3)ccc2O1 | inactive
43 | COc1ccc(S(=O)(=O)N(C)C[C@H]2Oc3ncc(Br)cc3C(=O)N([C@@H](C)CO)C[C@@H]2C)cc1 | inactive
44 | C[C@H](CO)N1C[C@H](C)[C@H](CN(C)C(=O)c2ccccn2)Oc2cc(C#Cc3ccccc3)ccc2S1(=O)=O | inactive
45 | C[C@H]1CN([C@@H](C)CO)C(=O)c2cccc(NC(=O)c3nc4ccccc4s3)c2O[C@H]1CN(C)S(=O)(=O)c1cn(C)cn1 | inactive
46 | Cc1ccc(S(=O)(=O)n2cc([C@@H]3CC(=O)N(C(=O)OCc4ccccc4)[C@@H]3C(=O)Nc3cccc4cccnc34)c3ccccc32)cc1 | inactive
47 | CC(C)(O)C1CCC(C)(C2C(O)CC3(C)C4CC(OC5OC(CO)C(O)C(O)C5O)C5C(C)(C)C(OC6OCC(O)C(O)C6O)CCC56CC46CCC23C)O1 (stereo unspecified) | inactive
48 | C[C@H](CO)N1C[C@H](C)[C@@H](CN(C)S(=O)(=O)c2cn(C)cn2)OCCCC[C@H](C)Oc2ccc(NC(=O)CCCN(C)C)cc2C1=O | inactive

Row | SMILES | cytotoxicity call
49 | Cc1cc(C(=O)Nc2cccc3c2O[C@H](CN(C)S(=O)(=O)c2ccc(Cl)cc2)[C@@H](C)CN([C@H](C)CO)C3=O)n(C)n1 | inactive
50 | C[C@@H]1CN([C@@H](C)CO)C(=O)Cc2cc(NS(=O)(=O)c3ccc(F)cc3)ccc2O[C@@H]1CN(C)Cc1ccc(-c2ccccc2)cc1 | active
51 | O=C1CN(N=Cc2ccc([N+](=O)[O-])o2)C(=O)N1 | active
52 | CC(=O)OCC(=O)O[C@@H]1[C@H]2[C@@H](OC(=O)c3ccccc3)[C@@H](C)C[C@]2(O)[C@H](OC(C)=O)[C@@]2(C)[C@H](OC(C)=O)[C@]1(OC(C)=O)C[C@H]1C(=O)C(C)(C)C[C@@H]12 | inactive
53 | O=C(CCCCCCC(=O)Nc1ccc([C@H]2C[C@H](c3ccccc3)O[C@H](c3cccc(Oc4ccccc4)c3)O2)cc1)NO | inactive
54 | CCOC(=O)c1c(CN2CCN(c3ccccc3C)CC2)n(-c2ccccc2)c2cc(Br)c(O)cc12 | inactive
55 | CC(C)NC(=O)Nc1ccc2c(c1)C(=O)N([C@@H](C)CO)C[C@@H](C)[C@H](CN(C)C(=O)Nc1ccc(C(F)(F)F)cc1)OCCCC[C@@H](C)O2 | active
56 | Cc1coc(C)c1C(=O)O[C@@H]1O[C@@H](C)[C@H](O)[C@@H](O)[C@H]1O | active
57 | C[C@H](CO)N1C[C@H](C)[C@H](CN(C)Cc2ccc3c(c2)OCO3)Oc2ccc(NC(=O)C3CC3)cc2C1=O | inactive
58 | C[C@H](CO)N1C[C@H](C)[C@@H](CN(C)Cc2ccc(Oc3ccccc3)cc2)Oc2ccc(NC(=O)CCC(F)(F)F)cc2C1=O | inactive
59 | C[C@@H]1CN([C@H](C)CO)C(=O)Cc2cc(NC(=O)Nc3cccc4ccccc34)ccc2O[C@@H]1CN(C)Cc1ccc(C(F)(F)F)cc1 | active
60 | C[C@@H]1CCCCO[C@@H](CN(C)Cc2ccc(C(F)(F)F)cc2)[C@@H](C)CN([C@@H](C)CO)C(=O)c2cc(NS(=O)(=O)c3cn(C)cn3)ccc2O1 | inactive
61 | COc1ccccc1CNS(C)(=O)=O | inactive
62 | C[C@@H]1CCCCO[C@@H](CN(C)Cc2ccc3c(c2)OCO3)[C@H](C)CN([C@H](C)CO)C(=O)c2cc(NS(=O)(=O)c3cccs3)ccc2O1 | inactive
63 | COCC(=O)N(C)C[C@H]1Oc2cc(C#Cc3ccccc3)ccc2S(=O)(=O)N([C@@H](C)CO)C[C@@H]1C | inactive
64 | C[C@H](CO)N1C[C@H](C)[C@H](CN(C)Cc2ccc3c(c2)OCCN3C)OCc2cnnn2CCCC1=O | inactive
65 | C[C@H](CO)N1C[C@H](C)[C@@H](CN(C)C(=O)Nc2cccc3ccccc23)Oc2ccc(NC(=O)CCC(F)(F)F)cc2CC1=O | inactive
66 | C[C@@H]1CN([C@H](C)CO)C(=O)Cc2cc(NC(=O)C3CC3)ccc2O[C@@H]1CN(C)S(=O)(=O)c1cn(C)cn1 | inactive
67 | O=C(C[C@H]1C[C@H]2c3cc(NC(=O)C4CCOCC4)ccc3O[C@H]2[C@@H](CO)O1)NCCN1CCCCC1 | inactive
68 | C[C@@H]1CCCCO[C@@H](CN(C)Cc2ccncc2)[C@H](C)CN([C@H](C)CO)C(=O)c2cc(NS(=O)(=O)c3ccc(Cl)cc3)ccc2O1 | inactive
69 | COc1ccc([Si](C)(C)[C@H]2[C@H](CC(=O)N3Cc4ccccc4C[C@H]3CO)O[C@@]3(C(=O)N(Cc4ccc(N5CCOC5=O)cc4)c4ccccc43)[C@@H]2C)cc1 | active
70 | CO[C@H]1CN(C)C(=O)c2ccc(NS(=O)(=O)c3cn(C)cn3)cc2OC[C@H](C)N(CC2CC2)C[C@@H]1C | inactive
71 | C[C@@H]1CCCCO[C@H](CN(C)S(=O)(=O)c2ccc(Cl)cc2)[C@@H](C)CN([C@@H](C)CO)C(=O)c2cc(NC(=O)Nc3cccc4ccccc34)ccc2O1 | inactive
